Source: PubChem BioAssay (Tox21)
Values joined by “and” are separate entries in the source; they are usually repeats but may differ in a detail not shown here. Equal values may be shown once. Inconclusive results are not listed. Active and inactive are the calls of the source. Calls come from the whole dose curve; as a rule, active = well fitted curve in the direction sought with a large enough effect in the repeat runs; inconclusive = weak or mixed curves; inactive = no such curve, though single readings can be large; an effect the other way counts as inactive or inconclusive.

What was measured:
[1] = Human pregnane X receptor (PXR) small molecule agonists, qHTS cell viability counter screen (AID 1346977); note: nearly all actives have a fitted effect of over 50% in size
In short: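 Cytotoxicity counter screen run in the same wells as the PXR luciferase assay, using PXR-Luc HepG2 cells in charcoal-stripped serum medium. Viability: CellTiter-Fluor fluorescence after 24hr compound treatment.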

[2] = Caspase-3/7 induction in HepG2 cells by small molecules, qHTS assay (AID 1346978); note: nearly all actives have a fitted effect of over 15% in size
In short: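 Caspase-3/7 induction was measured by Caspase-Glo 3/7 luminescence (30 min, room temperature) after a 17 hr compound exposure of wild-type HepG2 cells seeded at 2,000 per well and pre-incubated 5 hr.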

[3] = Caspase-3/7 induction in CHO-K1 cells by small molecules, qHTS cell viability counter screen (AID 1346979); note: nearly all actives have a fitted effect of over 35% in size; note: potency is the fitted concentration of half-maximal effect
In short: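 Cytotoxicity counter screen run in parallel with the caspase-3/7 assay: CHO-K1 cells, 16hr compound treatment at 37C, then CellTiter-Fluor for 1hr before fluorescence reading.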

[4] = Caspase-3/7 induction in CHO-K1 cells by small molecules, qHTS assay (AID 1346980); note: nearly all actives have a fitted effect of over 15% in size
In short: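 Luminescent Caspase-Glo 3/7 read (30min, room temperature) quantified apoptosis induction. Cells were wild-type CHO-K1, treated with compound for 17hr at 37 C and 5% CO2.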

[5] = Caspase-3/7 induction in HepG2 cells by small molecules, qHTS cell viability counter screen (AID 1346981); note: series mostly up to about 92 µM; nearly all actives have a fitted effect of over 30% in size
In short: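 After a 5-hr attachment period at 37 C and 5% CO2, wild-type HepG2 cells received compounds in DMSO. Sixteen hours later CellTiter-Fluor was dispensed and the fluorescent signal quantified after a further hour.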

[6] = biological target: Nuclear receptor subfamily 1 group I member 2 (Homo sapiens) (UniProt O75469); experiment: Human pregnane X receptor (PXR) small molecule agonists, qHTS assay (AID 1346982); note: nearly all actives have a fitted effect of over 35% in size; note: potency is the fitted concentration of half-maximal effect
In short: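 Tox21 qHTS; PXR-Luc HepG2; compounds pinned from DMSO; 24 hr, 37 C; ONE-Glo luciferase detection, 30 min room temperature.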

[7] = biological target: Nuclear receptor subfamily 1 group I member 2 (Rattus norvegicus) (UniProt Q9R1A7); experiment: Rat pregnane X receptor (rPXR) activation by small molecules, qHTS assay (AID 1346983); settings: rPXR luciferase reporter cells, One-Glo luminescence, 24 h; max activation: active compounds read high; note: nearly all actives have a fitted effect of over 20% in size
In short: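 Luminescent readout (One-Glo luciferase, 30 min room temperature) followed 24 hr compound treatment at 37 C of rPXR cells plated 2,000 per well and preincubated 5hr; qHTS format with compounds delivered in DMSO.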

[8] = biological target: Nuclear receptor subfamily 1 group I member 2 (Homo sapiens) (UniProt O75469); experiment: CYP3A4 induction through human pregnane X receptor (PXR) by small molecules, qHTS assay (AID 1346984); note: nearly all actives have a fitted effect of over 40% in size
In short: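 Cells (DPX-2; HepG2 with PXR element plus CYP3A4-promoter luciferase) settled 5hr, then were treated 24hr at 37C. A 3hr, 3uM-final Luciferin-IPA step preceded luminescence measurement with One-Glo.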

[9] = biological target: Nuclear receptor subfamily 1 group I member 2 (Homo sapiens) (UniProt O75469); experiment: Human pregnane X receptor (PXR) activation by small molecules, qHTS assay (AID 1346985); note: nearly all actives have a fitted effect of over 40% in size
In short: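 DPX-2 cells (HepG2 co-transfected with a PXR response element and a CYP3A4-promoter luciferase construct) were seeded at 2,000 per well, rested 5 hr at 37C, then exposed to DMSO-dissolved compounds for 24 hr. Activation was read as luciferase luminescence.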

[10] = biological target: Cytochrome P450 2D6 (Homo sapiens) (UniProt P10635); experiment: Cytochrome P450 Family 2 Subfamily D Member 6 (CYP2D6) small molecule antagonists: luciferase reporter qHTS assay (AID 1671196); note: nearly all actives have a fitted effect of over 50% in size; note: potency is the fitted concentration of half-maximal effect; for activity change, negative = inhibition: series mostly up to about 120 µM
In short: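 Room-temperature luminescent CYP2D6 activity assay: compound preincubated 10 min with enzyme–substrate mix, NADPH-initiated reaction 1 h, detection reagent 20 min before reading.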

[11] = biological target: Cytochrome P450 2C19 (Homo sapiens) (UniProt P33261); experiment: Cytochrome P450 Family 2 Subfamily C Member 19 (CYP2C19) small molecule antagonists: luciferase reporter qHTS assay (AID 1671197); note: nearly all actives have a fitted effect of over 65% in size; note: potency is the fitted concentration of half-maximal effect; for activity change, negative = inhibition: series mostly up to about 120 µM
In short: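 P450-Glo CYP2C19 system: enzyme-substrate mix with compound 10 min at room temperature, then NADPH regeneration solution, 1 h at 37C. Proluciferin-to-luciferin conversion detected by luminescence after 20 min with detection reagent; ketoconazole as positive control.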

[12] = biological target: Cytochrome P450 2C9 (Homo sapiens) (UniProt P11712); experiment: Cytochrome P450 Family 2 Subfamily C Member 9 (CYP2C9) small molecule antagonists: luciferase reporter qHTS assay (AID 1671198); note: nearly all actives have a fitted effect of over 50% in size; note: potency is the fitted concentration of half-maximal effect; for activity change, negative = inhibition: series mostly up to about 120 µM
In short: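 Enzyme-substrate mix preincubated with compound 10 min at room temperature; reaction started with NADPH regeneration solution, 1 h 37C. Luminescent luciferin product read after 20 min detection reagent.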

[13] = biological target: Cytochrome P450 1A2 (Homo sapiens) (UniProt P05177); experiment: Cytochrome P450 Family 1 Subfamily A Member 2 (CYP1A2) small molecule antagonists: luciferase reporter qHTS assay (AID 1671199); note: nearly all actives have a fitted effect of over 50% in size; note: potency is the fitted concentration of half-maximal effect; for activity change, negative = inhibition: series mostly up to about 120 µM
In short: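 Room-temperature CYP1A2 reaction with proluciferin substrate: compounds added from DMSO, 10 min preincubation, NADPH regeneration for 1 h. Luciferin detection reagent then added; luminescence recorded as RLU.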

[14] = biological target: Voltage-gated inwardly rectifying potassium channel KCNH2 (Homo sapiens) (UniProt Q12809); experiment: Human Ether-a-go-go-Related Gene (hERG) channel small molecule antagonists: fluorescence cell-based qHTS assay (AID 1671200)
In short: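 Fluorescence at 540 nm emission (480 nm excitation) was recorded kinetically for 2 min at 1-second intervals once the thallium-containing stimulus reached cells previously loaded with FluxOR II dye.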

[15] = biological target: Cytochrome P450 3A4 (Homo sapiens) (UniProt P08684); experiment: Cytochrome P450 Family 3 Subfamily A Member 4 (CYP3A4) small molecule antagonists: luciferase reporter qHTS assay (AID 1671201); note: nearly all actives have a fitted effect of over 50% in size; note: potency is the fitted concentration of half-maximal effect; for activity change, negative = inhibition: series mostly up to about 120 µM
In short: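 qHTS, 1536-well. CYP3A4 + proluciferin substrate, cpd 10 min RT → NADPH regen 1 h RT → detection reagent 20 min → luminescence (RLU). Ketoconazole positive control.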
% is set by controls: 0 for no effect and ±100 for the full control effect.

Cytochrome P450 2C9 (Homo sapiens), sequence (P11712 whole entry, looked up): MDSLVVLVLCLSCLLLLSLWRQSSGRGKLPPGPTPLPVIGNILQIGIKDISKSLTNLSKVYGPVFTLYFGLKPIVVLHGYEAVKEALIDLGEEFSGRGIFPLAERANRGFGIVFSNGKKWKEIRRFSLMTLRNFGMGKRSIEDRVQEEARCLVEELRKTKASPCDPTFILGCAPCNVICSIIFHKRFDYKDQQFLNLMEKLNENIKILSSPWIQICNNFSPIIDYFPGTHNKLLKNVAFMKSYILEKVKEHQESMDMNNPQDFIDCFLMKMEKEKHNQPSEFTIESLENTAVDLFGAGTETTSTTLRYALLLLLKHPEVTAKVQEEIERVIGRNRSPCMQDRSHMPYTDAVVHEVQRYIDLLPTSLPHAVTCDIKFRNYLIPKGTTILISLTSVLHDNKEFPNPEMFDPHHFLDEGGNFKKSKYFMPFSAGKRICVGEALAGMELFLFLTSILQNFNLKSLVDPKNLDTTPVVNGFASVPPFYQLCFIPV
Nuclear receptor subfamily 1 group I member 2 (Rattus norvegicus), sequence (Q9R1A7 whole entry, looked up): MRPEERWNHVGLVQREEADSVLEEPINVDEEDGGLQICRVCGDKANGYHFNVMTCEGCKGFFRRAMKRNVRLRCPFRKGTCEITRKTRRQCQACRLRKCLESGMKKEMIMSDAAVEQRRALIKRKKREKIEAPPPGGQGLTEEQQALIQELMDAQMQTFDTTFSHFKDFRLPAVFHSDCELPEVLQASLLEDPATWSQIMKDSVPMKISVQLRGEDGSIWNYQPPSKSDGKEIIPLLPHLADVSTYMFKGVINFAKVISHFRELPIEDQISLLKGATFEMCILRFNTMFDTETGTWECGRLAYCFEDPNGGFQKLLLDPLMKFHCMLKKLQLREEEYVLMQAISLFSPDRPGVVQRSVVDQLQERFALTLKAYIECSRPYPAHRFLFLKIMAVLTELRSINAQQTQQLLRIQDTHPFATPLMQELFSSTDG
Cytochrome P450 3A4 (Homo sapiens), sequence (P08684 whole entry, looked up): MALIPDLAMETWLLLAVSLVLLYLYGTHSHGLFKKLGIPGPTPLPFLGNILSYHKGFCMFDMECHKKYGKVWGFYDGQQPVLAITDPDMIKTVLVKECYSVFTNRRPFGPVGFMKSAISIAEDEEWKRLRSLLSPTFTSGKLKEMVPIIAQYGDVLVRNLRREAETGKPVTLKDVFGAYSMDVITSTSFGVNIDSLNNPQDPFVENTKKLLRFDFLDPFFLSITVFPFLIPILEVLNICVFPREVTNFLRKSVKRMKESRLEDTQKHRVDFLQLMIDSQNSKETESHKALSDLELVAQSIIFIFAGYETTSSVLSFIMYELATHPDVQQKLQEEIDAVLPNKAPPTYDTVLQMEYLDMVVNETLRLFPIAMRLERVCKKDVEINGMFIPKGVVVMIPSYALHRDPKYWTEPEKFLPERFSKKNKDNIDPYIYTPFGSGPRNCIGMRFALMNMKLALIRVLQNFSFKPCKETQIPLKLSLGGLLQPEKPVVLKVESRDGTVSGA
Voltage-gated inwardly rectifying potassium channel KCNH2 (Homo sapiens), sequence (Q12809 whole entry, looked up): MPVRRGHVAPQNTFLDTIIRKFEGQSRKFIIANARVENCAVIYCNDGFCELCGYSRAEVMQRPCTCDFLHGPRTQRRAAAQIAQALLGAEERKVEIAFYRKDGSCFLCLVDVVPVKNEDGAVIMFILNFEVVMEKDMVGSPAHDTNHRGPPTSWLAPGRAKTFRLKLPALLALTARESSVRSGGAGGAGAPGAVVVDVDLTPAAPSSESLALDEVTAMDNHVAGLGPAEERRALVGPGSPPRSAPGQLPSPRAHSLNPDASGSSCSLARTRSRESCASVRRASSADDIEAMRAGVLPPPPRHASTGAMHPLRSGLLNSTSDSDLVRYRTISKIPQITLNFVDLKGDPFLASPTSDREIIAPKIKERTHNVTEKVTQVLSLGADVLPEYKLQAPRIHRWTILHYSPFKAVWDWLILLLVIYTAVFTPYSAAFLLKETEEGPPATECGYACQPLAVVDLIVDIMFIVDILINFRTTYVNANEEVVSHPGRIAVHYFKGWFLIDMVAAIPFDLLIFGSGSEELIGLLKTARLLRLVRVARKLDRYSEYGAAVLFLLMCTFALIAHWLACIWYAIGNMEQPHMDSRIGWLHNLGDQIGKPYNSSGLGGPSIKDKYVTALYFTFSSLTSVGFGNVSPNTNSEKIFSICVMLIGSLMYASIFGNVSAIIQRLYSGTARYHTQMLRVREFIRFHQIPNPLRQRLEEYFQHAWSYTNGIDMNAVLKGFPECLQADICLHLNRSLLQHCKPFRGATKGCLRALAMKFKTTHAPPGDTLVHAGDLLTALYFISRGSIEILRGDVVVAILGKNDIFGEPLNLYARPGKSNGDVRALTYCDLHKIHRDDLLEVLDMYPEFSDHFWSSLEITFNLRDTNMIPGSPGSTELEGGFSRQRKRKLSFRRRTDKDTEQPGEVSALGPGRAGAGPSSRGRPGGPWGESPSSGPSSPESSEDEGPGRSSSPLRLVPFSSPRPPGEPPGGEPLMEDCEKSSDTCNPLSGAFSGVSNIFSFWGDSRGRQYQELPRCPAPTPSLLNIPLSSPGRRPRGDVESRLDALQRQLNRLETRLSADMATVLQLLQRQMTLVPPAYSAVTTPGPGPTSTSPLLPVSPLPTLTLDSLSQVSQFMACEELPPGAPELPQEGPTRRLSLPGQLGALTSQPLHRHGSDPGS
Cytochrome P450 2D6 (Homo sapiens), sequence (P10635 whole entry, looked up): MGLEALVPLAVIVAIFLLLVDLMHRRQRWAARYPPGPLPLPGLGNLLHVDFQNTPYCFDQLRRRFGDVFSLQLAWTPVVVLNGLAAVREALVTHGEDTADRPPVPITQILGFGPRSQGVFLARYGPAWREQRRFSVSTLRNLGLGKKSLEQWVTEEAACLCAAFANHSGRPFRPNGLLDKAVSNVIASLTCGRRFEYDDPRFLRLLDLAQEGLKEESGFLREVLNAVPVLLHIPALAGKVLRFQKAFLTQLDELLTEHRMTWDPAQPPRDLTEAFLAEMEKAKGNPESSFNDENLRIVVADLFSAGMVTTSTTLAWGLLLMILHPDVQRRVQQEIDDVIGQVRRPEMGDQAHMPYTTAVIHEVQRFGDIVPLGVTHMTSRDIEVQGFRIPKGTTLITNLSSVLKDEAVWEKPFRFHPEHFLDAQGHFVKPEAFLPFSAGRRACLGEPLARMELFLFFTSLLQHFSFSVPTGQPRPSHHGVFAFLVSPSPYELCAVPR
Cytochrome P450 1A2 (Homo sapiens), sequence (P05177 whole entry, looked up): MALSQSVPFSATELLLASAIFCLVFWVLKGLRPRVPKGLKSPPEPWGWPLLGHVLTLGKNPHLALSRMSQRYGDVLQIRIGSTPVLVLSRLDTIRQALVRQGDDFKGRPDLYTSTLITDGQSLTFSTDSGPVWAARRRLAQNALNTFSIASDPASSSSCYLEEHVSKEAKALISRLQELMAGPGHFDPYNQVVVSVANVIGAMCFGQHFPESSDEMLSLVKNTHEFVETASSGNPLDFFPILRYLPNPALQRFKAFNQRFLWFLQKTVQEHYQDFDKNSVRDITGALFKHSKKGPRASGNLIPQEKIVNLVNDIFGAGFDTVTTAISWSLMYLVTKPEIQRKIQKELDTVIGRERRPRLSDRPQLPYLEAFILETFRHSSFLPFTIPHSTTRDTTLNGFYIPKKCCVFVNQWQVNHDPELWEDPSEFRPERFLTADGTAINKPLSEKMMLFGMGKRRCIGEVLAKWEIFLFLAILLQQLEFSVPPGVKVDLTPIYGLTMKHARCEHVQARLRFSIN
Cytochrome P450 2C19 (Homo sapiens), sequence (P33261 whole entry, looked up): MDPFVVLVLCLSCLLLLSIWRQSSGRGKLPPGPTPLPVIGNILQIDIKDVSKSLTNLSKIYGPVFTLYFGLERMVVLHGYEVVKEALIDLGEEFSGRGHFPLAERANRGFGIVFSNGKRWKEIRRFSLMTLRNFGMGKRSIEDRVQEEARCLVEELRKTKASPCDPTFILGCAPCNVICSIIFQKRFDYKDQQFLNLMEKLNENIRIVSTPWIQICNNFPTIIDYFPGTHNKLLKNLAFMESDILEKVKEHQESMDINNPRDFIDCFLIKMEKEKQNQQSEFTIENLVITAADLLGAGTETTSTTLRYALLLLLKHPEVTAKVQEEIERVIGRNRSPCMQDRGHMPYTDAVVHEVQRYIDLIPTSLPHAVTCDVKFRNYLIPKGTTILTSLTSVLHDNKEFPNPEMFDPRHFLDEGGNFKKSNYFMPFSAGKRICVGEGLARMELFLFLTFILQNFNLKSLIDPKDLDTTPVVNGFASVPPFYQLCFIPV
Nuclear receptor subfamily 1 group I member 2 (Homo sapiens), sequence (O75469 whole entry, looked up): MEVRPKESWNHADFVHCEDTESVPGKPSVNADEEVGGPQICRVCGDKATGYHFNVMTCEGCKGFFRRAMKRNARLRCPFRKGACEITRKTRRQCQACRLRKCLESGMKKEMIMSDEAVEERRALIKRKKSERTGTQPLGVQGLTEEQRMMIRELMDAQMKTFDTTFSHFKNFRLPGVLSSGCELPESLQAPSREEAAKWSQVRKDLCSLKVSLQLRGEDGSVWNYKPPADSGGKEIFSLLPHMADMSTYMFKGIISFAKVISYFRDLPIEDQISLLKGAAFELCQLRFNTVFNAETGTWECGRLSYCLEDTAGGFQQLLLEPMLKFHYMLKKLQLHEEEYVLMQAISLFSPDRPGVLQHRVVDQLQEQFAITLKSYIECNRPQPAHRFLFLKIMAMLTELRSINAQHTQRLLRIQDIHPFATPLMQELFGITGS

O=c1[nH]c2cc(C(F)(F)F)c(N3CCOCC3)cc2n(CP(=O)(O)O)c1=O
inactive: Potency [1] | Potency [2] | Potency [3] | outcome [4] | Potency [5] | Potency [6] | max activation [7] -2.81% | Potency [8] | Potency [9] | Potency [10] | Potency [11] | Potency [12] | Potency [13] | Potency [14] | Potency [15]

CC(C)(C)C(O)/C=C/c1ccc2c(c1)OCO2 (stereo not drawn)
active: Potency [6] 29.8 µM | Potency [10] 27.5 µM | Potency [11] 3.89 µM | Potency [12] 3.89 µM | Potency [13] 5.75 µM
inactive: Potency [1] | Potency [2] | Potency [3] | outcome [4] | Potency [5] | Potency [14]

CC(C)Cc1ccc(CC(=O)O)cc1
inactive: Potency [1] | Potency [2] | Potency [3] | outcome [4] | Potency [5] | Potency [6] | max activation [7] -5.33% | Potency [8] | Potency [9] | Potency [11] | Potency [13] | Potency [14] | Potency [15]

O=C(NC(Cc1cc(=O)[nH]c2ccccc12)C(=O)O)c1ccc(Cl)cc1 (stereo not drawn)
inactive: Potency [1] | Potency [2] | Potency [3] | outcome [4] | Potency [5] | Potency [6] | max activation [7] -0.429% | Potency [8] | Potency [9] | Potency [10] | Potency [11] | Potency [12] | Potency [13] | Potency [14] | Potency [15]

O=S(=O)(O)CO
inactive: Potency [1] | Potency [2] | Potency [3] | outcome [4] | Potency [5] | Potency [6] | Potency [10] | Potency [12] | Potency [14] | Potency [15]
active: Potency [11] 35.1 µM | Potency [13] 31.3 µM

O=C(Nc1ccc(C(=O)O)c(O)c1)c1ccccc1
inactive: Potency [1] | Potency [2] | Potency [3] | outcome [4] | Potency [5] | Potency [6] | max activation [7] -2.23% | Potency [8] | Potency [9] | Potency [13] | Potency [14]
active: Potency [10] 15.5 µM

CC(=O)NNC(C)=O
inactive: Potency [1] | Potency [2] | Potency [3] | outcome [4] | Potency [5] | Potency [6] | Potency [10] | Potency [11] | Potency [12] | Potency [13] | Potency [14] | Potency [15]

CC(C)C(O)C(C)(C)CO (stereo not drawn)
active: Potency [10] 32.7 µM | Potency [11] 41.2 µM | Potency [12] 65.3 µM | Potency [13] 65.3 µM
inactive: Potency [1] | Potency [2] | Potency [3] | outcome [4] | Potency [5] | Potency [6] | Potency [14]

CCCCCCCC(=O)OCCCCCC
inactive: Potency [1] | Potency [2] | Potency [3] | outcome [4] | Potency [5] | Potency [6] | Potency [10] | Potency [11] | Potency [12] | Potency [13] | Potency [14] | Potency [15]

COc1ccc2nc(S(=O)Cc3ncc(C)c(OC)c3C)[nH]c2c1 (stereo not drawn)
active: Potency [3] 67.8 µM | Potency [6] 53.8 µM and 26.6 µM | Potency [10] 5.57 µM and 17.4 µM | Potency [11] 5.57 µM and 11 µM | Potency [12] 31.3 µM and 13.8 µM | Potency [13] 8.83 µM and 15.5 µM
inactive: Potency [1] | Potency [2] | outcome [4] | Potency [5] | Potency [14]

Cc1cn([C@H]2C[C@H](F)[C@@H](CO)O2)c(=O)[nH]c1=O
inactive: Potency [1] | Potency [2] | Potency [3] | outcome [4] | Potency [5] | Potency [6] | max activation [7] -7.91% | Potency [8] | Potency [9] | Potency [11] | Potency [12] | Potency [14] | Potency [15]

CC[C@H]1OC(=O)[C@H](C)[C@@H](O[C@H]2C[C@@](C)(OC)[C@@H](O)[C@H](C)O2)[C@H](C)[C@@H](O[C@@H]2O[C@H](C)C[C@H](N(C)C)[C@H]2O)[C@](C)(O)C[C@@H](C)C(=O)[C@H](C)[C@@H](O)[C@]1(C)O
active: Potency [15] 3.45 µM
inactive: Potency [1] | Potency [2] | Potency [3] | outcome [4] | Potency [5] | Potency [6] | max activation [7] -0.703% and -0.253% | Potency [8] | Potency [9] | Potency [10] | Potency [11] | Potency [13]

CCCCC[C@H](O)/C=C/[C@H]1[C@H](O)CC(=O)[C@@H]1C/C=C\CCCC(=O)O
inactive: Potency [1] | Potency [2] | Potency [3] | outcome [4] | Potency [5] | Potency [6] | max activation [7] -0.864% | Potency [8] | Potency [9] | Potency [10] | Potency [11] | Potency [12] | Potency [14] | Potency [15]

COC(OC)OC
inactive: Potency [1] | Potency [2] | Potency [3] | outcome [4] | Potency [5] | Potency [6] | Potency [10] | Potency [11] | Potency [12] | Potency [13] | Potency [14] | Potency [15]

Cc1ccc(N(CC2=NCCN2)c2cccc(O)c2)cc1
active: Potency [10] 0.776 µM | Potency [11] 17.4 µM
inactive: Potency [1] | Potency [2] | Potency [3] | outcome [4] | Potency [5] | Potency [6] | Potency [12] | Potency [13]

CCCCCCCCCCCCCC(=O)OCC(O)CO (stereo not drawn)
inactive: Potency [1] | Potency [2] | Potency [3] | outcome [4] | Potency [5] | Potency [6] | Potency [10] | Potency [14]
active: Potency [11] 35.6 µM | Potency [12] 22.4 µM | Potency [13] 22.4 µM

c1ccc2sc(SSc3nc4ccccc4s3)nc2c1
inactive: activity change, negative = cytotoxicity [1] 14.6% [at 19 µM] | caspase activation [2] 1.15% [at 19 µM] | activity change, negative = cytotoxicity [3] 8.61% [at 19 µM] | caspase-3/7 activation [4] -0.79% [at 19 µM] | activity change, negative = cytotoxicity [5] 0.175% [at 19 µM] | activation [6] 0% [at 19 µM] | max activation [7] -4.43% | Potency [8] | Potency [9] | activity change, negative = inhibition [13] -16.1% [at 23.6 µM] | activity change, negative = inhibition [14] 5.4% [at 15.8 µM]
active: Potency [11] 4.77 µM | Potency [12] 9.52 µM

CCC(CO)(CO)CO
inactive: Potency [1] | Potency [2] | Potency [3] | outcome [4] | Potency [5] | Potency [6] | Potency [10] | Potency [11] | Potency [12] | Potency [13] | Potency [14] | Potency [15]

COc1ccc(-c2cc(C(F)F)nn2-c2ccc(S(N)(=O)=O)cc2)cc1F
inactive: Potency [1] | Potency [2] | Potency [3] | outcome [4] | Potency [5] | max activation [7] -1.2% | Potency [8] | Potency [9]
active: Potency [6] 15 µM | Potency [10] 8.71 µM | Potency [12] 8.71 µM
